Test results from PubChem BioAssay AID435019 (Southern Research Specialized Biocontainment Screening …, 2010).
Screen size: about 2,300 compounds; about 1,200 (52%) were called active. How the calls were made is not given here. So high a share suggests a set chosen from earlier hits. This is one part of the list. Results with a measured potency or affinity are listed apart.

assay: mammalian cell cytotoxicity, dose response, cytotoxicity control for M. tuberculosis inhibitor project (AID 435019); settings: cytotoxicity counter-screen; series mostly up to 40 µM;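 further: lower values mean fewer viable cells so more cytotoxicity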

Row | Compound | outcome
1 | Cn1ccnc1-c1nnn(-c2ccc(Cl)c(Cl)c2)n1 | inactive
2 | CC12CCC(=O)N1C(C(=O)Nc1ccc(SC(F)F)cc1)CS2 (stereo not drawn) | inactive
3 | CCn1cnc2sc(C(=O)Oc3ccc(Br)cc3)c(C)c2c1=O | inactive
4 | COc1ccc(NC(=O)CN(C)C(=O)c2n[nH]c3ccccc23)cc1 | inactive
5 | COc1ccccc1C1CC(c2ccc(Cl)cc2)Nc2ncnn21 (stereo not drawn) | inactive
6 | CCN(CC)S(=O)(=O)c1cc(C(=O)Oc2cccc(-c3cnc4ccccc4n3)c2)ccc1Br | inactive
7 | Cc1ccc(-c2ccc(C3C(C#N)=C(N)Oc4n[nH]c(C)c43)o2)cc1 (stereo not drawn) | inactive
8 | CCc1nnc(N/N=C/c2cc(C)c(C)cc2C)n1N | inactive
9 | COc1ccc(-c2nnn(CC(=O)OC3CCCCC3)n2)cc1OC | inactive
10 | CO[C@@H]1[C@@H](OC(N)=O)[C@@H](O)C(Oc2ccc3c(O)c(NC(=O)c4ccc(O)c(CC=C(C)C)c4)c(=O)oc3c2C)OC1(C)C (stereo partly drawn) | inactive
11 | O=C(COC(=O)C1=COCCO1)NCc1ccc(Cl)cc1 | inactive
12 | O=Cc1ccc2noc(-c3ccc(Cl)cc3)c2c1 | inactive
13 | O=S1(=O)CCC(N=Cc2ccc(-c3ccc(Cl)cc3)o2)C1 (stereo not drawn) | inactive
14 | Cc1ccc2[nH]c3c(c2c1)CN(C(=O)CN1CCN(c2ccccn2)CC1)CC3 | inactive
15 | Cc1ccc2cc(C)c(N3CCN(c4ccccn4)CC3)nc2c1 | inactive
16 | Cc1cc(C)c2c(CN3CCN(Cc4ccccc4)CC3)cc(=O)oc2c1C | inactive
17 | C#CCOCCOCCOCCNc1nc(N2CCN(C(=O)C(Cc3ccc(O)cc3)n3cc(C(N)CC(C)C)nn3)CC2)nc(N2CCN(C(=O)C(Cc3cc4ccccc4[nH]3)n3cc(C(N)Cc4ccc(O)cc4)nn3)CC2)n1 (stereo not drawn) | inactive
18 | CC1(C)CN(c2ccccc2)N(C(=O)c2ccc(C#N)cc2)C1=O | inactive
19 | CCOc1ccc(N2CC(=O)Nc3ccccc3NCC2=O)cc1 | inactive
20 | CCOc1ccc(-n2cc(-c3ccccc3)c3c(=O)[nH]cnc32)cc1 | inactive
21 | Cc1ccccc1-c1nc2cc(N)ccc2o1 | inactive
22 | O=C([O-])c1ccccc1-[n+]1c(-c2ccccc2)cc(-c2ccccc2)cc1-c1ccccc1 | inactive
23 | Cc1nc(-c2ccc(Cl)cc2)sc1C1(C)CC(c2ccc(C#N)cc2)=NO1 (stereo not drawn) | inactive
24 | CCOc1cc(C(=O)OCc2ccc(C(=O)OC)o2)cc(Br)c1OC | inactive
25 | Cc1ccc(-c2ccnc(=S)[nH]2)cc1 | inactive
26 | CC12CN3CCN(CC(C3)/C1=N\NC(=O)Nc1cccc(Cl)c1)C2 | inactive

Row | Compound | outcome
27 | CNC(CC(C)C)C(=O)NC1C(=O)NC(CC(N)=O)C(=O)NC2C(=O)NC3C(=O)NC(C(=O)NC(C(=O)O)c4cc(O)cc(O)c4-c4cc3ccc4O)C(O)c3ccc(c(Cl)c3)Oc3cc2cc(c3OC2OC(CO)C(O)C(O)C2OC2C[C@](C)(N)C(O)C(C)O2)Oc2ccc(cc2Cl)C1O (stereo partly drawn) | inactive
28 | COc1cc(C)ccc1S(=O)(=O)N1CCN(C23CC4CC(CC(C4)C2)C3)CC1 | inactive
29 | Brc1ccc(-c2nc3ncccn3c2Nc2ccc3c(c2)OCCO3)o1 | inactive
30 | COC(=O)[C@@H](NC(=O)O[C@@H]1C(=O)c2ccc(OC)cc2O[C@H]1c1cccc(C(F)(F)F)c1)C(C)C | inactive
31 | Cc1ccn2nc(S(=O)(=O)Nc3c(F)cccc3F)nc2n1 | inactive
32 | Cc1ccc(OC(=O)CCN2C(=O)c3ccccc3C2=O)cc1C | inactive
33 | O=[N+]([O-])c1ccc(N2CCCCC2)s1 | inactive
34 | Cc1ccc(C)c(C2C(=O)c3ccccc3C2=O)c1 | inactive
35 | NN(Cc1ccccc1)C(=S)Nc1ccc(Cl)c(Cl)c1 | inactive
36 | C=C(C)C1Cc2c(C)nn(-c3nc(C)cc(C)n3)c2C1 (stereo not drawn) | inactive
37 | O=C(/C=C/c1ccccc1)N1CCN(CCN2C(=O)c3cccc4cccc(c34)C2=O)CC1 | inactive
38 | COc1ccc(C(=O)NNc2ccccc2)cc1OC | inactive
39 | O=C(CSC1=Nc2ccccc2C2=NC(c3ccccc3)C(=O)N12)NC1CCCCC1 (stereo not drawn) | inactive
40 | CN1C(=O)CC(c2ccccc2)C1=O (stereo not drawn) | inactive
41 | c1ccc(NNC2=NCCCCC2)cc1 | inactive
42 | COC(=O)c1ccc(NC(=S)NC(=O)C2CCC2)cc1 | inactive
43 | COc1cc(/C=C/c2cc[n+](C)cc2)ccc1OCC(=O)Nc1ccc(Cl)c(Cl)c1 | inactive
44 | CC1(c2ccc(Cl)c(Cl)c2)NC(=S)N2C1NC(=S)N2c1ccccc1 (stereo not drawn) | inactive
45 | Cc1cc(-c2ccc(Cl)cc2)c2cnn(C(C)C)c2n1 | inactive
46 | Cc1ccc(-c2nc3ccsc3c(=O)o2)cc1 | inactive
47 | COC(=O)C(C)Oc1ccc(-c2nccc(-c3ccccn3)n2)cc1 (stereo not drawn) | inactive
48 | CCCCSCCCNC(=O)c1cn(CC)c2ccc(S(=O)(=O)N3CCOCC3)cc2c1=O | inactive
49 | COc1ccc(C(=O)C[n+]2ccc3c(c2)nc(-c2cc(OC)c(OC)cc2OC)n3C)cc1 | inactive
50 | Nc1nc(CN2CCN(c3ccccc3F)CC2)nc(N2CCCc3ccccc32)n1 | inactive
51 | CCCc1cc(-c2nc(-c3ccc(Br)cc3)cs2)ccn1 | inactive
52 | CC(=O)c1cccc(NC(=O)C2C3C=CC(C3=C(c3ccccc3)c3ccccc3)C2C(=O)O)c1 (stereo not drawn) | inactive

Row | Compound | outcome
53 | CCOc1ccc(NC(=O)CSc2nc(O)c(C)c(=O)n2-c2ccc(F)cc2)cc1 | inactive
54 | COc1cccc(C(=O)NC2CC3CCCC(C2)N3CC(=O)Nc2ccc(N(C)C)cc2)c1 (stereo not drawn) | inactive
55 | Cc1ccc2c(c1)c1c3n2CCN=C3CCC1 | inactive
56 | CC(C)Nc1nc(NC(C)C)nc(N(C)N)n1 | inactive
57 | CCOc1cccc(C=Nc2cc(C)cc(C)c2O)c1O | inactive
58 | O=[N+]([O-])c1ccc(-c2ccc(/C=N/c3c(-c4ccco4)nc4ccccn34)o2)cc1 | inactive
59 | O=[N+]([O-])c1cc(-c2ccc(/C=N\n3cnnc3)o2)cc([N+](=O)[O-])c1 | inactive
60 | CCCCCC1CC(CC(=O)NC(=S)Nc2ccc([N+](=O)[O-])cc2)C(=O)O1 (stereo not drawn) | inactive
61 | CCOC(=O)C(C)Sc1ncnc2c1nnn2-c1ccc(F)cc1 (stereo not drawn) | inactive
62 | COc1ccc(-c2ccc(C#N)c(SCC(=O)OCc3ccccc3)n2)cc1OC | inactive
63 | CC1(C)C2CCC1(C)C(OCC[N+](C)(C)CC(=O)OC1CCCCC1)C2 (stereo not drawn) | inactive
64 | CC(=O)CCSc1ncnc2sc(-c3ccccc3)cc12 | inactive
65 | Nn1c(SCc2ccccc2)nc2ccccc21 | inactive
66 | COC(=O)CCc1nc2c(C#N)c(-c3ccc(Cl)cc3)ccn2n1 | inactive
67 | CC(C)(C)c1ccc(OCCCC(=O)NC2=NCCS2)cc1 | inactive
68 | CCOC(=O)c1sc2nc(C)nc(SC(C)C(=O)N(C)c3ccccc3)c2c1C (stereo not drawn) | inactive
69 | O=C(CCCC(=O)OCC(=O)c1cccs1)Nc1ccc(Oc2ccccc2)cc1 | inactive
70 | CCc1cc2c(=O)n(C(C)C(=O)OC3CCCCC3)cnc2s1 (stereo not drawn) | inactive
71 | Cc1ccc(S(=O)(=O)NNC(=O)c2cc([N+](=O)[O-])c(C)c([N+](=O)[O-])c2)cc1 | inactive
72 | COc1ccc(N(CC(=O)Nc2ccccc2C(N)=O)S(=O)(=O)c2ccc(C)c([N+](=O)[O-])c2)cc1 | inactive
73 | CCc1cccc2c(=O)c(C(=O)N3CCOCC3)c[nH]c12 | inactive
74 | COc1ccc(N=Cc2ccc(CNS(=O)(=O)c3ccc(Cl)cc3)o2)cc1 | inactive
75 | CN(C)c1ccc(CNC2C3CC4CC(C3)CC2C4)cc1 (stereo not drawn) | inactive
76 | CCCCCCCCCCNC(=O)C(=O)Nc1ccccn1 | inactive
77 | CCOc1ccccc1NC(=O)C12CC3CC(C1)CC(c1ccc(C)cc1)(C3)C2 | inactive
78 | C[C@H](O)[C@H](O)[C@H]1CNc2nc(N)[nH]c(=O)c2N1 | inactive

Row | Compound | outcome
79 | Cc1cc(C)cc(NC(=O)CCc2ccc(C)o2)c1 | inactive
80 | Cc1cc(C(=O)COC(=O)C2=COCCO2)c(C)n1-c1cccc(F)c1 | inactive
81 | O=C(NC1CCCCC1)C1CC(=O)N(c2cccc([N+](=O)[O-])c2)C1 (stereo not drawn) | inactive
82 | CC(=O)OC1=Cc2c(ccc3ccc(=O)oc23)OC1(C)C | inactive
83 | COc1ccc(NCc2nnc(SCC(=O)c3ccc(OC)cc3)o2)cc1 | inactive
84 | COc1ccc(/C(O)=C/Sc2nnc(Cc3ccccc3)o2)cc1 | inactive
85 | Nc1ccc2c(c1)nnn2-c1ccccc1 | inactive
86 | COc1cc(/C=C(\C#N)c2nc3c(s2)CC(C)CC3)ccc1O (stereo not drawn) | inactive
87 | CCC[C@@H]1C[C@@H](C(=O)NC(C(C)Cl)[C@H]2O[C@H](SC)[C@H](O)[C@@H](O)[C@H]2O)N(C)C1 (stereo partly drawn) | inactive
88 | Nc1ccc(Oc2ccc3c(c2)OCO3)cc1 | inactive
89 | O=C1NN(c2ccc(Br)cc2)C(=O)/C1=C\c1ccc(O)cc1O | inactive
90 | C=CCOc1ccc(C2=NOC(C(=O)Nc3ccc4c(c3)OCCO4)C2)cc1 (stereo not drawn) | inactive
91 | COc1ccccc1NC(=O)CN1CCN(CC(=O)Nc2ccc3c(c2)OCO3)CC1 | inactive
92 | Nc1ncc2[nH]cnc2n1 | inactive
93 | C[C@]12C=CC(=O)C=C1CC[C@@H]1C2=CC[C@]2(C)[C@@H](C(=O)CN3CCN(c4cc(N5CCCC5)nc(N5CCCC5)n4)CC3)CC[C@@H]12 | inactive
94 | COc1ccc(/C=N/Nc2nncn2N)cc1Br | inactive
95 | CCOC(=O)CSc1snnc1-c1ccccc1 | inactive
96 | CCc1ccc(CCOc2ccc(CC3SC(=O)NC3=O)cc2)nc1 (stereo not drawn) | inactive
97 | Cc1cc(C)n(C(=O)c2ccc([N+](=O)[O-])cc2[N+](=O)[O-])n1 | inactive
98 | Cc1ccc(NC(=O)c2ccc(CSc3nnc(C)s3)cc2)c(C)c1 | inactive
99 | COC(=O)c1cc(NC(=O)c2c(F)c(F)c(F)c(F)c2F)cc(C(=O)OC)c1 | inactive
100 | C=CC[n+]1ccn(-c2nc3ccccc3nc2[N-]S(=O)(=O)c2cccs2)c1 | inactive
101 | C/C(CC(=O)Nc1ccc2c(c1)OCCO2)=N\NC(=O)c1ccccc1F | inactive
102 | N#CC(C(=O)NCc1ccco1)c1nc2ccccc2nc1N1CCOCC1 (stereo not drawn) | inactive
103 | CCOC(=O)C1CCN(c2nc3cc(OC)ccc3cc2C#N)CC1 | inactive
